Consider 2 sequences from PMC7862700, “An all-to-all approach to the identification of sequence-specific readers for epigenetic DNA modifications on cytosine”.

What all share (assay): DAPPL (digital affinity profiling via proximity ligation, sequencing); 10 mM Tris-HCl pH 7.5, 50 mM NaCl, 1 mM DTT, 4% glycerol, room temperature, 30 min; GST-TFs on glutathione beads, 16-mer random dsDNA library, 0.1% formaldehyde crosslink after washing; high values mean tight binding
Holding throughout (details): protein: recombinant; tags: N-terminal GST; dsDNA, one strand shown

One test has as its target T1, FLI1 (Homo sapiens, UniProt Q01543 1-452).
T1 sequence: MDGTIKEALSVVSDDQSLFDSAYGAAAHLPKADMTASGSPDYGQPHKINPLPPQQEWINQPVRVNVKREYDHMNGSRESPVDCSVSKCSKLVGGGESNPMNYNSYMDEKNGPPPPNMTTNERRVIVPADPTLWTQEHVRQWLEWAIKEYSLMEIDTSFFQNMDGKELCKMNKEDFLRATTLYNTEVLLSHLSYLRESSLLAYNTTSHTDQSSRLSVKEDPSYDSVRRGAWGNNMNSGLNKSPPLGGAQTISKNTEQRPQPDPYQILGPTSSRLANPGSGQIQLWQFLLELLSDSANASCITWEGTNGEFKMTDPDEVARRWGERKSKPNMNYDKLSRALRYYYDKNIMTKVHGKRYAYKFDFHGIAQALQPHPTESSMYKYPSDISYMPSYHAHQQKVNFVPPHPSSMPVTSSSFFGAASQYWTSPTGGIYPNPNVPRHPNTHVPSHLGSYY
Summed up:
(§1)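 Human transcription factors fused to GST were expressed in yeast, captured on glutathione beads, given DNA barcodes and pooled with a GST-only negative control. Pools were incubated with 200 nmole of a 16-mer random double-stranded DNA library in Tris/NaCl/DTT/glycerol buffer at room temperature for 30 min. They were then washed, crosslinked with 0.1% formaldehyde, proximity-ligated (BsaI/T4 ligase, 1 h, 37 °C), PCR-amplified and sequenced on an Illumina NextSeq500. Binding signal is each 6-mer's read frequency for a factor divided by its frequency for the GST control.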

For the next test, the target named is T2, GABPA (Homo sapiens, UniProt Q06546 1-454).
T2 sequence: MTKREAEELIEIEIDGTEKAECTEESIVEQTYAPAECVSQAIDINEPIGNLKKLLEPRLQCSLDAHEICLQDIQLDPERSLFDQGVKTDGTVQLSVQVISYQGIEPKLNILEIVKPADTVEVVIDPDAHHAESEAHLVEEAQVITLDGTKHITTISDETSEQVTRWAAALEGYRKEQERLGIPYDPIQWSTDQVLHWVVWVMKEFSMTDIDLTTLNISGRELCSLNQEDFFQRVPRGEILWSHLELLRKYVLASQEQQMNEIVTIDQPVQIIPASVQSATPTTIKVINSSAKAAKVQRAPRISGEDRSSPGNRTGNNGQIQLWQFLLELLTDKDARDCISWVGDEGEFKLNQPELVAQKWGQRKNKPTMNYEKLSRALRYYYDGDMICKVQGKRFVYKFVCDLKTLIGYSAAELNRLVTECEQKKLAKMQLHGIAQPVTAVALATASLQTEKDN
A digest of the protocol:
as §1

The target in another test is T3, ERG (Homo sapiens, UniProt P11308 1-479).
T3 sequence: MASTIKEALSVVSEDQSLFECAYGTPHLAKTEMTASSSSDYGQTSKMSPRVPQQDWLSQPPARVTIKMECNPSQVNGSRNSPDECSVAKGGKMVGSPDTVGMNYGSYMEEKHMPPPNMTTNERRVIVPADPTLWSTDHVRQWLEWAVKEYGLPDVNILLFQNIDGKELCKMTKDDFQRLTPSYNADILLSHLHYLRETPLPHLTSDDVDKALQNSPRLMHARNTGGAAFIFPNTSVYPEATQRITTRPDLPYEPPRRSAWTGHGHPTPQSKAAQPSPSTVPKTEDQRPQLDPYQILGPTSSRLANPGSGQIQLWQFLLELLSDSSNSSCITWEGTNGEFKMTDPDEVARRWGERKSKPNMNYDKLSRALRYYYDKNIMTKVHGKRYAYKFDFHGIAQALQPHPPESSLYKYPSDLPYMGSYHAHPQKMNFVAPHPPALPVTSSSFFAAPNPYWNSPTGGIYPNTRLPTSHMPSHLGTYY
A digest of the protocol:
as §1

The target in the next test is ELF1 (Homo sapiens, UniProt P32519 1-619). Summed up: as §1
Another test deals with T4, EHF (Homo sapiens, UniProt Q9NZC4 1-300).
T4 sequence: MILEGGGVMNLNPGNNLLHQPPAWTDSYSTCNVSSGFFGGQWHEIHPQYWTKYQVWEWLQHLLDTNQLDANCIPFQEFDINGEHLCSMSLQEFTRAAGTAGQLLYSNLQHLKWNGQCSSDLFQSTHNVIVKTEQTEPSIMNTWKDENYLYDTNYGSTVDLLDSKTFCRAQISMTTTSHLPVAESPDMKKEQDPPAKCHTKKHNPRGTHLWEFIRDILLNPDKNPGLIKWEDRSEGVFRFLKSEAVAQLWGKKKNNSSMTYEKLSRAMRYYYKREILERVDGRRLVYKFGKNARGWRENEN
A digest of the protocol:
as §1

A further test deals with SPIB (Homo sapiens, UniProt Q01892 1-262). A digest of the protocol: as §1
The next test has as its target T5, ELK3 (Homo sapiens, UniProt P41970 1-407).
T5 sequence: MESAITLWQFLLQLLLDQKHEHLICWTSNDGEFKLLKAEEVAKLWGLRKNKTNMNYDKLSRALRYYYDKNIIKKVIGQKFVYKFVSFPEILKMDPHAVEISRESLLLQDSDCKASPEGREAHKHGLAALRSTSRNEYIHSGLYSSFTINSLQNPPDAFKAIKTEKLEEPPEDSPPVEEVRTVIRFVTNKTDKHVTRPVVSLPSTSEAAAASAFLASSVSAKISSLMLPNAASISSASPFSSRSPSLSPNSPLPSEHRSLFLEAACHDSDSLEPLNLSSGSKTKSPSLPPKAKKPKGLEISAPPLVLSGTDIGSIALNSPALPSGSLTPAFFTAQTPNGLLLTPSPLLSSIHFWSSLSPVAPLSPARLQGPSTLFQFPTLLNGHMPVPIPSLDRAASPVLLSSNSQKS
A digest of the protocol: as §1

A further test concerns the target T6, ELK4 (Homo sapiens, UniProt P28324-2 1-405).
T6 sequence: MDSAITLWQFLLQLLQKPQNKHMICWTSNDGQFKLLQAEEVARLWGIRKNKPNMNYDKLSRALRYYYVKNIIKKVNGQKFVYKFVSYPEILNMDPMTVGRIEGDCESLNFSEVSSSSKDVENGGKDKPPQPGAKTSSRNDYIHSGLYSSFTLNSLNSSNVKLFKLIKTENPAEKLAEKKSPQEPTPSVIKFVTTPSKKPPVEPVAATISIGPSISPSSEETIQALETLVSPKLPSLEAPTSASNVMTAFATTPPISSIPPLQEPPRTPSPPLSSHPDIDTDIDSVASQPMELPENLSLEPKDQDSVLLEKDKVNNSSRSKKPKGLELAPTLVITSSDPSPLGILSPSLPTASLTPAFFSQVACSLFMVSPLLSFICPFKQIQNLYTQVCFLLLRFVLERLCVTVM
A digest of the protocol:
as §1

A further test has as its target T7, ETV2 (Homo sapiens, UniProt O00321 1-342).
T7 sequence: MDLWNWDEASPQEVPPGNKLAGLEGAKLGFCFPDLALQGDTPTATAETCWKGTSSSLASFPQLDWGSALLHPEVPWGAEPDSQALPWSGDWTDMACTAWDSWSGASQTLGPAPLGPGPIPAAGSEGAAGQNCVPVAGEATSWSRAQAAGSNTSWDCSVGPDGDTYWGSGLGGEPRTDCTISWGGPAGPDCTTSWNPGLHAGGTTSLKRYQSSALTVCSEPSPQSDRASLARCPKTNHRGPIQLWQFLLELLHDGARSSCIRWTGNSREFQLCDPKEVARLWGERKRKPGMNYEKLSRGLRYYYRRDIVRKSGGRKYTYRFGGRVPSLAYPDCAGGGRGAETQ
A digest of the protocol: as §1

In the next test the target is ETV1 (Homo sapiens, UniProt P50549 1-477). A digest of the protocol:
as §1

The target in another test is T8, ERF (Homo sapiens, UniProt P50548 1-548).
T8 sequence: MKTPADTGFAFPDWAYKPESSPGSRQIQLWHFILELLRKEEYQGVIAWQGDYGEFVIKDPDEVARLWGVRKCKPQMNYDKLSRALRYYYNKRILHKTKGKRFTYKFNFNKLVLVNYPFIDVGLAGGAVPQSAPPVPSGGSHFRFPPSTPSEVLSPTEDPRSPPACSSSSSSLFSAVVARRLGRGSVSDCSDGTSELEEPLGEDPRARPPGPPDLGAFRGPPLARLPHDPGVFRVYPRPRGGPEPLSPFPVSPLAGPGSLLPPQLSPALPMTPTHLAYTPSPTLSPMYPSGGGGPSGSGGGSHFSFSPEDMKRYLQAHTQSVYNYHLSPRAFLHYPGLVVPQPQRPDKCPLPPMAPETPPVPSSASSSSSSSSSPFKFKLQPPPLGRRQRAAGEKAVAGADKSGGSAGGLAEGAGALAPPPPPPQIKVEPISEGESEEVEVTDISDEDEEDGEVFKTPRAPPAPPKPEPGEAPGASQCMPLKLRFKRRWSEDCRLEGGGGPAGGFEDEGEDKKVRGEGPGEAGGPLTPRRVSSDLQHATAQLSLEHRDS
A digest of the protocol: as §1

The next test addresses T9, ETV3L (Homo sapiens, UniProt Q6ZN32 1-361).
T9 sequence: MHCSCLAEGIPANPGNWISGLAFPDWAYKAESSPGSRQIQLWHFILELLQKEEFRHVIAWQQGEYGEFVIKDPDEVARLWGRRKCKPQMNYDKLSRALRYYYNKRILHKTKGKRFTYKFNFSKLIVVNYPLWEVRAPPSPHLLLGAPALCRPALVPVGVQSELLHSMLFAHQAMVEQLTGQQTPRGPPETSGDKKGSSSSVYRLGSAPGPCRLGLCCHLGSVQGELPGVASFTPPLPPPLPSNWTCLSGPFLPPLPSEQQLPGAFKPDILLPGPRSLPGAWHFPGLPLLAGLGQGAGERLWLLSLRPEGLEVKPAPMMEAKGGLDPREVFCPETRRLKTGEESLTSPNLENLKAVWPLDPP
A digest of the protocol: as §1

Another test concerns the target T10, ETV3 (Homo sapiens, UniProt P41162-2 1-143).
T10 sequence: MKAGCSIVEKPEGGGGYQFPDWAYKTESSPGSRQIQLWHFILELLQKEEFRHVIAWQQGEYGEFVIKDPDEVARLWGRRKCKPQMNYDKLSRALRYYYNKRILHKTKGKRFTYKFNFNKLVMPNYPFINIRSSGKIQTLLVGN
A digest of the protocol: as §1

The target in a further test is ETV6 (Homo sapiens, UniProt P41212 1-452). Summed up:
as §1

ETV1, sequence (P50549 whole entry): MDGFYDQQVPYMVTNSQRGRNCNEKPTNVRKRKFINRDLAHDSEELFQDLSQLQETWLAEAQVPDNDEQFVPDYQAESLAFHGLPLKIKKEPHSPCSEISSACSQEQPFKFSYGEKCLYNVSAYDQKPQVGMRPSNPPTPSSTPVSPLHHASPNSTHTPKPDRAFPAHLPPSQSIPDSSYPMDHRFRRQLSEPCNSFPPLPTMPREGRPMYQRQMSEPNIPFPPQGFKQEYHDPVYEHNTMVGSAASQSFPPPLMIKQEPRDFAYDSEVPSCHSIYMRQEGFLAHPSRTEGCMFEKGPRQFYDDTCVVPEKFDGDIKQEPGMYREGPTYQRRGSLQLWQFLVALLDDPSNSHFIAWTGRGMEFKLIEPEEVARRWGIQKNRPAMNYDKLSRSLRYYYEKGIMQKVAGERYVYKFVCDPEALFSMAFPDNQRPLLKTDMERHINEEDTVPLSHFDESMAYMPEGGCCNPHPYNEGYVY
ELF1, sequence (P32519 whole entry): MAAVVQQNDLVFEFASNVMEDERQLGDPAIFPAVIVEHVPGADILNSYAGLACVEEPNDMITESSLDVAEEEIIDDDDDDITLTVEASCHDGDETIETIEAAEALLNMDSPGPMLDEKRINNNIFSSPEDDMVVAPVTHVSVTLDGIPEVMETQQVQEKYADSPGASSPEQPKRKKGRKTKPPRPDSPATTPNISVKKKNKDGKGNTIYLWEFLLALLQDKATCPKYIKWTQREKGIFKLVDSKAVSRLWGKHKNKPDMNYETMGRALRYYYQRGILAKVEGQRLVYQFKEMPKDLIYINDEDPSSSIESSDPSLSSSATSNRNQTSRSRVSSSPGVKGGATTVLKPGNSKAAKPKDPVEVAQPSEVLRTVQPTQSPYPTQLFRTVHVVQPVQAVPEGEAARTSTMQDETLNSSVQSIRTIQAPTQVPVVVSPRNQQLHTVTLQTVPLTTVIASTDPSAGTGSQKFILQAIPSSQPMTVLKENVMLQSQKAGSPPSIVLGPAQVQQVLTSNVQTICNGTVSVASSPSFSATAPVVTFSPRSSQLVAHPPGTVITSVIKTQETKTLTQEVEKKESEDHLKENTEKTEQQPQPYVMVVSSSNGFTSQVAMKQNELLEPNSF
ETV6, sequence (P41212 whole entry): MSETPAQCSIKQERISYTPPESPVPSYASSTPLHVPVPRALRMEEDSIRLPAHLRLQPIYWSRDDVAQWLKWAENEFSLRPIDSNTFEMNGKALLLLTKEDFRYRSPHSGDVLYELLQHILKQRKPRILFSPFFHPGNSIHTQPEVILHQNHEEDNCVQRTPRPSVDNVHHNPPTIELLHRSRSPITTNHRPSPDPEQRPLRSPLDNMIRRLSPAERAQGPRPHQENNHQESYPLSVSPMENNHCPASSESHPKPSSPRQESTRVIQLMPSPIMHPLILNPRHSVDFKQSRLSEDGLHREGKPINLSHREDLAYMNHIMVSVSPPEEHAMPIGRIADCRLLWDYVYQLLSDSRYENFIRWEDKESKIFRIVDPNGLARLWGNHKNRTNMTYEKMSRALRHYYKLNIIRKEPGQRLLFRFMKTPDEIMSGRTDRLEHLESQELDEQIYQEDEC
SPIB, sequence (Q01892 whole entry): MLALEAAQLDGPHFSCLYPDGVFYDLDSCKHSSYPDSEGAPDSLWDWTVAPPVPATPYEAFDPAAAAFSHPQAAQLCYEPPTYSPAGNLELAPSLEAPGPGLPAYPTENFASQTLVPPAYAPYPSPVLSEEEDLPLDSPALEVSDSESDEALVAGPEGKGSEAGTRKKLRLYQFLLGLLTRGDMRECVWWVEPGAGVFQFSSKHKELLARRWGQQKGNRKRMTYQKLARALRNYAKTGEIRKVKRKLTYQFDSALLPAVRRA

In the case of CCTGGC, the binding signal with FLI1 was 1.03 fold enrichment (6-mer frequency, TF over GST control); with GABPA it was 1.1 fold enrichment (6-mer frequency, TF over GST control); with ERG, 1.15 fold enrichment (6-mer frequency, TF over GST control); with ELF1 it was 1.07 fold enrichment (6-mer frequency, TF over GST control); with EHF, 1.04 fold enrichment (6-mer frequency, TF over GST control); with SPIB, 1.03 fold enrichment (6-mer frequency, TF over GST control). In addition, the binding signal with ELK3 is 1.06 fold enrichment (6-mer frequency, TF over GST control); with ELK4, 1.13 fold enrichment (6-mer frequency, TF over GST control); with ETV2, 1.27 fold enrichment (6-mer frequency, TF over GST control); with ETV1, 1.04 fold enrichment (6-mer frequency, TF over GST control); with ERF, 1.03 fold enrichment (6-mer frequency, TF over GST control); in the test with ETV3L, 1.08 fold enrichment (6-mer frequency, TF over GST control). Further, the binding signal was 1.01 fold enrichment (6-mer frequency, TF over GST control) in the test with ETV3 and 1.08 fold enrichment (6-mer frequency, TF over GST control) with ETV6.

For the sequence GCCTGT, the binding signal is 1.02 fold enrichment (6-mer frequency, TF over GST control) with FLI1; 1.03 fold enrichment (6-mer frequency, TF over GST control) in the test with ELK3; 1.05 fold enrichment (6-mer frequency, TF over GST control) with ELK4; 1.04 fold enrichment (6-mer frequency, TF over GST control) with ETV3.
